# Experimental data from PubChem BioAssay AID1963322 (National Center for Advancing Translational Sciences (NCATS), 2024).
# Inconclusive results are not listed. Entries that show only a call come without a potency. A number with no mark means an inactive call. Activity calls are given as the source filed them. The call rests on the fitted dose curve.
# Target: cAMP-dependent protein kinase catalytic subunit alpha (Homo sapiens) (UniProt P17612)
# Experiment: Protein Kinase A (PKA-HiBiT) SDR gain of signal screen
# Summary of the method: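 PKA-N-HiBiT enzyme at 10 nM final was preincubated with compounds for 30 min at room temperature, protected from light. Nano-Glo HiBiT reagent was then added for 10 min, and luminescence was read by CCD imager. H-89 served as positive control.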
Structure (SMILES),Potency,"activity change, positive = signal gain"
COc1ccc2c(Oc3ccc(NC(=O)c4c(C)n(CC(C)(C)O)n(-c5ccccc5)c4=O)nc3)ccnc2c1,inactive,–
Nc1ncc(-c2cnn(CCO)c2)c2scc(-c3ccc(NC(=O)Nc4cccc(F)c4)cc3)c12,inactive,–
CCn1nc(C2CCN(C(=O)CCO)CC2)nc1-c1cnc(N)c(-c2nnc(C(C)(C)C)o2)n1,inactive,–
O=C(NC1CCNCC1)c1[nH]ncc1NC(=O)c1c(Cl)cccc1Cl,inactive,–
Cc1ccccc1-n1c([C@H](C)Nc2nc(N)nc3nc[nH]c23)nc2cccc(C)c2c1=O,inactive,–
COc1ccc(S(=O)(=O)N(C(C)=O)c2ccccc2/C=C/c2cc[n+]([O-])cc2)cc1,inactive,–
FC(F)(F)c1ccc(/C=C/c2nc(COc3ccc(CCCCn4ccnn4)cc3)co2)cc1,inactive,–
Cc1[nH]c(/C=C2\C(=O)Nc3ccc(S(=O)(=O)Cc4c(Cl)cccc4Cl)cc32)c(C)c1C(=O)N1CCC[C@@H]1CN1CCCC1,inactive,–
CCN1/C(=C\C(C)=O)Sc2ccc(OC)cc21,inactive,–
NC1CCC(Nc2nc(Nc3ccc(C(=O)N4CCCCC4)cc3)c3ncn(-c4cccc(F)c4)c3n2)CC1 (stereo unspecified),11.5 µM (active),–
Nc1nc(NCCNc2ncc(-n3ccnc3)c(-c3ccc(Cl)cc3Cl)n2)ccc1[N+](=O)[O-],inactive,–
C#Cc1cccc(Nc2ncnc3cc4c(cc23)OCCOCCOCCO4)c1,inactive,–
Cc1cccc(/C=N/Nc2cc(N3CCOCC3)nc(OCCc3ccccn3)n2)c1,inactive,–
CN1CCN(c2ccc(Nc3ncc4cc(C#N)c(=O)n(C5CCCC5)c4n3)cc2)CC1,inactive,–
O=C(O)C1(Cc2cccc(Nc3nccs3)n2)CCC(Oc2cccc(Cl)c2F)CC1 (stereo unspecified),14.5 µM (active),–
COc1ccc(CNC(=O)Nc2ncc([N+](=O)[O-])s2)cc1,inactive,–
CC(C)(C)n1nc(-c2cccc3ccccc23)c2c(N)ncnc21,inactive,–
c1ccc2c(-c3cnn4cc(-c5ccc(N6CCNCC6)cc5)cnc34)ccnc2c1,–,6.14% [at 3.64 µM]

Structure (SMILES),Potency,"activity change, positive = signal gain"
CCNC(=O)Nc1ccc(-c2nc3c(c(N4CCOC[C@@H]4C)n2)CCN(c2ncccn2)C3)cc1,inactive,–
O=c1c(O)c(-c2ccc(O)c(O)c2)oc2cc(O)cc(O)c12,inactive,–
c1ccc(-c2oc3ncnc(NC[C@@H]4CCCO4)c3c2-c2ccccc2)cc1,inactive,–
Cc1cccc(C)c1-n1c(=O)c2cnc(Nc3ccc(N4CCN(C)CC4)cc3)nc2n2c3ccccc3nc12,inactive,–
COc1cc2c(N3CCN(C(=O)Nc4ccc(OC(C)C)cc4)CC3)ncnc2cc1OCCCN1CCCCC1,inactive,–
Cc1cc(-c2cc(O)ccc2Cl)cc2nnc(Nc3ccc(OCCN4CCCC4)cc3)nc12,inactive,–
CCCS(=O)(=O)Nc1ccc(F)c(C(=O)c2c[nH]c3ncc(Cl)cc23)c1F,inactive,–
C[C@@H]1CN(CC(=O)Nc2ccc3c(c2)Cc2cccc(-c4cc(=O)cc(N5CCOCC5)o4)c2S3)C[C@H](C)O1,inactive,–
O=C(c1cccc(Cl)c1F)N1CCN(Cc2cccc(Nc3nccs3)n2)CC1,inactive,–
COc1cc(N2CCC(O)CC2)ccc1Nc1nc(Nc2ccccc2S(=O)(=O)C(C)C)c2[nH]cnc2n1,inactive,–
C=CC(=O)N1CCC[C@@H](n2nc(-c3cccc(C(=O)Nc4ccc(C(C)C)c(C)c4)c3)c3c(N)ncnc32)C1,inactive,–
C[C@@H](NC(=O)c1ncnc(N)c1Cl)c1ncc(C(=O)Nc2cc(C(F)(F)F)c(Cl)cn2)s1,inactive,–
Cc1nc2ccc(-n3ncc(C(=O)c4cc5ccccc5[nH]4)c3N)cc2[nH]1,inactive,–
CC(C)CCN1c2nc(Nc3cc(F)c(O)c(F)c3)ncc2N(C)C(=O)C1C (stereo unspecified),inactive,–
Nc1ncccc1-c1nc2ccc(-c3ccccc3)nc2n1-c1ccc(C2(N)CCC2)cc1,inactive,–
O=C1C(c2c(O)[nH]c3ccccc23)=Nc2ccccc21,inactive,–
C=CC(=O)Nc1cccc(Oc2nc(Nc3ccc(N4CCN(C)CC4)cc3OC)ncc2Cl)c1,inactive,–
Cc1[nH]nc2ncc(C(=O)N3CCC[C@H]3c3ccc(Cl)cc3)cc12,12.4 µM (active),–
